Hits are enriched below; roughly 3.5% of the tested compounds scored in any of these assays.
TEAD-YAP block: TEAD-YAP interaction inhibition; HEK-TIYL cells, TEAD-Gal4/YAP UAS-luciferase luminescence; 640,000 compounds, 1.4% hits; AID 1259422; inhibition, % at 9.12 µM; in the data active means inhibition above about 32%
MITF primary: inhibitors of human MITF; O75030; AlphaScreen MITF homodimerization, bead proximity signal; inhibition, % at 2.6 µM; 650,000 compounds, 0.91% hits; in the data active means inhibition above about 50%
Target sequence (O75030 whole entry, looked up): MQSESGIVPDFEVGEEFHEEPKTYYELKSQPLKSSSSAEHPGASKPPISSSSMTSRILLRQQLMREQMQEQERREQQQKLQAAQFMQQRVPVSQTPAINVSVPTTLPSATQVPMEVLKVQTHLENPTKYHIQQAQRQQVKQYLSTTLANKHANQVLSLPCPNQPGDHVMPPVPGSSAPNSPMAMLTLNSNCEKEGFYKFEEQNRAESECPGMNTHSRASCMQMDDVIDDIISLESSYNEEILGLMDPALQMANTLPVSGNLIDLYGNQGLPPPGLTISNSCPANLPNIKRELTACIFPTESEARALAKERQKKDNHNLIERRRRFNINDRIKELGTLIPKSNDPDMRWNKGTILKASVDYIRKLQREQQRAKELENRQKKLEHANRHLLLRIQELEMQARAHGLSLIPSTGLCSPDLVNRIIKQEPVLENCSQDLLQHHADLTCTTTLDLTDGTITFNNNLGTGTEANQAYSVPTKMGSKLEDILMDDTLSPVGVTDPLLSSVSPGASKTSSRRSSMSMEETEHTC
GPR151 activ: human GPR151 activation; Q8TDV0; PathHunter beta-arrestin GPR151 cells, luminescence; activation, % at 11.2 µM; 650,000 compounds, 1% hits; AID 1508602; in the data active means activation above about 4.9%
FBW7 activator: activators of human E3 ligase FBW7; Q969H0; AlphaScreen FBW7–phospho-cyclin E peptide binding, activator screen; normalized activity (activation), % at 26.1 µM; 650,000 compounds, 0.13% hits; AID 1259310; in the data active means normalized activity above about 1.9%;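 further: purified mutant Fbw7 with reduced substrate affinity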
GPR151 confirm: confirmation of human GPR151 activators | activation, % at 11.2 µM | 6,700 tested, under 10 active | GPR151 PathHunter beta-arrestin cells, luminescence, 90 min; % of EA-reagent control over plate median | shares compounds with GPR151 activ;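 active means mean percent activation across replicates above the confirmation screen cutoff of 4.91%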
GPR119 counter: activates human GPR119 in a GPR151 counter-screen. GPR119 PathHunter beta-arrestin cells, luminescence, 90 min; 0 = compound-well median, 100 = enzyme-acceptor control. activation, % at 11.2 µM. shares compounds with GPR151 activ. 6,700 compounds, 0.3% hits;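 active means mean percent activation in the counterscreen above 29.09%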;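 further: counterscreen on off-target GPR119 to flag nonselective hits from the GPR151 activator screen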
Of the large screens only hits and unclear results are named; the others gave an inactive call (follow-up assays come after a bar, where shown).

NC1=NC(=O)/C(=C\c2ccc(-c3cccc([N+](=O)[O-])c3)o2)S1	none
COc1cc(/C=C2/C(=O)NC(=O)N(c3ccc(Cl)cc3)C2=O)cc(OC)c1O	GPR151 activ 16 | GPR151 confirm inactive | GPR119 counter inactive
CCCN1C(=O)/C(=C/c2cc(OCC)c(O)cc2Br)NC1=S	none
COc1cccc(NC(=O)c2ccc(-c3ccccc3)nc2N(C)C)c1	none
O=C(CN1C(=O)COc2ccc(Cl)cc21)Nc1ccc([N+](=O)[O-])cc1	GPR151 activ 7.6 | GPR151 confirm inactive | GPR119 counter inactive
CCOC(=O)C1CCCN(C(=O)/C(C)=C\c2ccccc2)C1 (stereo not given)	GPR151 activ 5.3 | GPR151 confirm inactive | GPR119 counter inactive
O=C(O)c1c(Br)sc(-c2ccccc2)c1-c1ccccc1	GPR151 activ 7.1 | GPR151 confirm inactive | GPR119 counter inactive
O=C(Nc1cc(Sc2ccc(F)cc2)cc([N+](=O)[O-])c1)c1oc(=O)c2ccccc2c1-c1ccccc1	none
COCCCNC(=O)c1cccnc1SCc1ccccc1Cl	GPR151 activ 5.5 | GPR151 confirm inactive | GPR119 counter inactive
O=C(C1CCCN(Cc2cccc(Cl)c2)C1)N1CCCCC1 (stereo not given)	none
CC(C)NC(=O)CSc1nnc(-c2cccnc2)n1CCc1ccccc1	GPR151 activ 9.5 | GPR151 confirm inactive | GPR119 counter inactive
O=[N+]([O-])c1ccc(Cl)c2c1C1C=CCC1C(c1ccccn1)N2 (stereo not given)	GPR151 activ 5.1 | GPR151 confirm inactive | GPR119 counter inactive
CCS(=O)(=O)Nc1ccc(Nc2ccccc2)cc1	none
NC(=O)COC(=O)c1cccc(S(=O)(=O)N2CCCc3ccccc32)c1	GPR151 activ 6.1 | GPR151 confirm inactive | GPR119 counter inactive
Cc1cccc(-n2c(O)c(C=Nc3ccccc3I)c(=O)[nH]c2=O)c1	none
COCCOCCCN1CCC2(CC1)NC(=O)Cc1ccccc12	none
COc1cccc(NC(=O)Cn2cnc3c2c(=O)n(C)c(=O)n3C)c1	none
CN1CCN(CCCNC(=O)c2cn(-c3ccc(Cl)cc3)c(=O)c3ccccc23)CC1	none
Cc1nc2c(c(=O)[nH]1)CCN(Cc1ccc3ncccc3c1)C2	GPR151 activ 6.5 | GPR151 confirm inactive | GPR119 counter inactive
NC(=O)COc1ccc(NC(=O)c2cncc(Br)c2)cc1	GPR151 activ 6.1 | GPR151 confirm inactive | GPR119 counter inactive
COc1cccc2cc(C(=O)c3ccc([N+](=O)[O-])cc3)oc12	GPR151 activ 7.3 | GPR151 confirm inactive | GPR119 counter inactive
O=C(Nc1ccc(Cl)cc1)C1c2cccc[n+]2CC(=O)N1c1ccc(O)cc1 (stereo not given)	none
COCCCNc1nc2nonc2nc1N(C)Cc1ccc(F)cc1	GPR151 activ 5.8 | GPR151 confirm inactive | GPR119 counter inactive
CCc1ccc(N(CC(=O)NC)S(C)(=O)=O)cc1	GPR151 activ 5.3 | GPR151 confirm inactive | GPR119 counter inactive
O=C(O)CN1C(=O)c2cccc3c(Cl)cc(Cl)c1c23	GPR151 activ 6.1 | GPR151 confirm inactive | GPR119 counter inactive
CC(C)C(=O)N(CC(=O)Nc1sc2c(c1C(N)=O)CCCC2)Cc1ccccc1	GPR151 activ 7.1 | GPR151 confirm inactive | GPR119 counter inactive
CC(=O)N1/C(=C/c2ccncc2)C(=O)c2ccccc21	none
CCN(CC)CCNCC(=O)N1CCCc2ccccc21	GPR151 activ 8.3 | GPR151 confirm inactive | GPR119 counter inactive
CCOC(=O)COc1ccc2c(=O)c(-c3ccc(OC)cc3)c(C)oc2c1	none
COC(=O)Cn1c(=NC(=O)CCc2ccccc2)sc2cc(NC(C)=O)ccc21	none
CCOC(=O)C1(CCc2ccccc2)CCN(C(=O)CSc2ncccn2)CC1	GPR151 activ 5.6 | GPR151 confirm inactive | GPR119 counter inactive
CC(=O)Nc1ccc(CNc2ccc(F)c(F)c2)cc1	none
COC(=O)COc1ccc(NC(=O)C(c2ccccc2)c2ccccc2)cc1	none
O=C(NCCc1c[nH]c2ccccc12)C12CC3CC(CC(O)(C3)C1)C2	GPR151 activ 7.6 | GPR151 confirm inactive | GPR119 counter inactive
CCOc1ccc(C2=NN3C(C2)c2cccc(OCC)c2OC3c2cc(OC)ccc2OC)cc1 (stereo not given)	none
OC(COCc1ccccc1)Cn1cnc2ccccc21 (stereo not given)	none
Brc1cccc(-c2nnc(CN3CCN(Cc4ccccc4)CC3)o2)c1	GPR151 activ 6.0 | GPR151 confirm inactive | GPR119 counter inactive
CCOC(=O)C(C)Sc1nnc(NC(=O)c2c(F)cccc2Cl)s1 (stereo not given)	GPR151 activ 5.0 | GPR151 confirm inactive | GPR119 counter inactive
O=C(Cn1cc2c(n1)CCCCC2)N1CCc2ccccc21	GPR151 activ 5.4 | GPR151 confirm inactive | GPR119 counter inactive
O=C(CSc1nc2cc(C(=O)NCC3CCCO3)ccc2c(=O)n1Cc1ccco1)NC1CCCCC1 (stereo not given)	GPR151 activ 5.2 | GPR151 confirm inactive | GPR119 counter inactive
CSc1nc2nc(C)cc(=O)n2[nH]1	none
COc1cccc(OC)c1C(=O)Nc1ccc(Br)cn1	GPR151 activ 15 | GPR151 confirm inactive | GPR119 counter inactive
CCOC(=O)N1CCC(NC(=O)c2ccc(CSCc3c(F)cccc3Cl)o2)CC1	GPR151 activ 5.3 | GPR151 confirm inactive | GPR119 counter inactive
C(/C=C/c1ccccc1)=N/N1CCN(c2ccccc2)CC1	GPR151 activ 4.9 | GPR151 confirm inactive | GPR119 counter inactive
Cc1ccccc1CNC(=O)COc1ccc(Cl)cc1	none
COC(=O)c1ccccc1NC(=O)C(C)N(c1cc(C)cc(C)c1)S(C)(=O)=O (stereo not given)	none
O=C(OCc1ccc(Br)cc1)c1ccc(N2CCCC2=O)cc1	GPR151 activ 7.3 | GPR151 confirm inactive | GPR119 counter inactive
Cc1ccc(C(=O)Nc2ccc3oc(-c4ccncc4)nc3c2)cc1C	GPR151 activ 4.9 | GPR151 confirm inactive | GPR119 counter inactive
CC1=C(C#N)C(c2ccc(C(C)C)cc2)C(C#N)=C(C)N1	GPR151 activ 9.9 | GPR151 confirm inactive | GPR119 counter inactive
CN(C(=O)CCN1C(=O)c2ccccc2C1=O)C1CCCCC1	none
CCC(C)NC(=O)C1CCCN(S(=O)(=O)N2CCOCC2)C1 (stereo not given)	GPR151 activ 8.8 | GPR151 confirm inactive | GPR119 counter inactive

Screening results: PubChem BioAssay, The Scripps Research Institute Molecular Screening Center
